VDR inh: Inhibitors of the vitamin D receptor (VDR): qHTS | AID 504847, 2011 | Vitamin D3 receptor (Homo sapiens), P11473 | hit rate 0.93% among 400,000 | Potency, µM, inactives show max response, negative = inhibition, hits mostly inhibitors | VDR-SRC2-3 peptide fluorescence polarization, 2 h
Target sequence (P11473 whole entry, looked up): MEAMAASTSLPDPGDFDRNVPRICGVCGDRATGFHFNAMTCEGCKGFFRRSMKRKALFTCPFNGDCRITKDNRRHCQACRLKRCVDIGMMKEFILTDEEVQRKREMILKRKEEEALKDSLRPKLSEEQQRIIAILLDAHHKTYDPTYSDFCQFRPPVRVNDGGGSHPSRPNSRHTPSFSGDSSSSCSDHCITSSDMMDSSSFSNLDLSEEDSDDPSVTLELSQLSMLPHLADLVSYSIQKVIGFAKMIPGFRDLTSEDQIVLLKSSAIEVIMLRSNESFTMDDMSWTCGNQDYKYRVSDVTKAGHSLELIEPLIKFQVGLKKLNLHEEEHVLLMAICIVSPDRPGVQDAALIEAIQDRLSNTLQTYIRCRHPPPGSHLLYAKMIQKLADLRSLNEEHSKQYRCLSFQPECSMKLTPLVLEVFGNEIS
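VDR–SRC2-3 interaction, FP format. Cmpds 23 nl via pintool, brief spin, 2 h ambient incubation.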
KAT2A inh: qHTS Assay for Inhibitors of GCN5L2; GCN5L2 HAT assay, ThioGlo1 CoA-SH fluorescence; Histone acetyltransferase KAT2A (Homo sapiens), Q92830; Potency, µM (series often up to 58.9 µM), inactives show at the highest dose activity change, negative = inhibition, usual class: inhibitors; hit rate 0.21% among 390,000
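Enzyme at 20nM final was mixed with library compounds for 15 min at room temperature. Peptide H3(1-25) at 75uM, acetyl-CoA at 70uM and ThioGlo1 at 50uM were then added. Plates were read immediately and after 20 min (Ex340nm/Em540nm).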
PLK1 PBD block: qHTS for Inhibitors of PLK1-PDB (polo-like kinase 1 - polo-box domain): Primary Screen; hit rate 2.8% among 360,000; Plk1 PBD binding of FITC phosphopeptide, fluorescence polarization; AID 720504, 2013; Potency, µM, for the others: max response, negative = inhibition, usual class: inhibitors; further: series mostly up to about 57 µM; nearly all actives have a fitted effect of over 65% in size
ALOX12 inh: Primary qHTS assay for inhibitors of human arachidonate 12S-lipoxygenase (ALOX12): Round 2 | Potency, µM (highest dose often 108 µM), for inactives: top-dose activity change, negative = inhibition, hits mostly inhibitors | Polyunsaturated fatty acid lipoxygenase ALOX12 (Homo sapiens), P18054 | purified 12hLO, xylenol orange hydroperoxide absorbance | hit rate 1.1% among 580,000
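Purified human 12hLO at 150 nM in 25 mM Hepes, 0.01% Triton X-100, pH 7.0, preincubated 15 min at room temperature with compound. Reaction started with 40 uM arachidonic acid, 30 min at room temperature. Hydroperoxide measured by Fe-xylenol orange, 573/405 nm absorbance ratio.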
The depositor's hits bear a star; ? = inconclusive; / = no result shown; ! = repeats disagree; [ ] = remark or other dose. Only some compounds are listed: those with a hit (about 3% of all), similar ones and a draw of the others. The call rests on the fitted dose curve; in most records, active means well fitted curve in the direction sought with a large enough effect; inconclusive means small, poorly fitted or top-dose-only effect, or another doubt; inactive means no such curve, though single readings can be large; an effect the other way counts as inactive or inconclusive. On the % scale 0 is the no-effect control and ±100 the full control effect; potency means the concentration at half of the fitted maximal effect.

SMILES	VDR inh	KAT2A inh	PLK1 PBD block	ALOX12 inh
N/C(=N\OC(=O)c1ccc(Cl)cc1Cl)c1ccccn1	-11%	3%	?	-16%
CC(C)CCn1c(COc2ccccc2)n[nH]c1=S	-2%	-6%	-4%	16µM*!
CCNC(=O)C1CCCN(Cc2ccc(C(F)(F)F)cc2)C1 (stereo not drawn)	/	/	/	-25%
CC(=O)NC1C(=O)N(CCN2CCOCC2)c2ccc(Br)cc21 (stereo not drawn)	?	-3%	-12%	32µM*
O=C(Nc1ccccc1C(=O)NC(Cc1ccccc1)C(=O)NC1CCCCCC1)c1ccccc1 (stereo not drawn)	-9%	4%	27µM*	90%
O=S(=O)(c1ccccc1)N1CCCC2(CC(c3ccccc3)=NO2)C1 (stereo not drawn)	/	/	/	0%[6.33 µM]
Cc1ccc(CCNC(=O)CCc2nc(CS(=O)(=O)c3ccccc3)no2)cc1	/	/	/	3%
CC(C)c1ccc(/C=C(/C#N)C(=O)Nc2cccc3ncccc23)cc1	/	/	/	16µM*
CCCC(=O)NC(=S)Nc1ccccc1C(=O)OC	-17%	-2%	30µM*	-32%
Cc1csc(NC(=O)c2nc3c(o2)CCN(Cc2ccc4[nH]ccc4c2)CC3)n1	/	/	/	54%[176 µM]
CN(Cc1ccco1)C(=O)CSc1nc(-c2cccs2)nc2ccccc12	/	/	/	-16%
O=c1[nH]c2ccc(S(=O)(=O)Nc3c(NC4CCCCC4)c4ccccc4oc3=O)cc2o1	/	/	/	40µM*
Cc1ccc(-c2ccccc2)n1-c1cccnc1	/	/	/	-14%
COc1ccc(-n2ncc3c(NCc4ccco4)ncnc32)cc1	14%	-3%	-4%	32µM*
COC(=O)CC1C(=O)NCCN1C(=O)CSc1nc2ccccc2s1 (stereo not drawn)	?	-13%	13µM*	?
COc1ccc(C(=O)Nc2ccc3oc(C)nc3c2)c(O)c1	/	/	/	-16%
CN(C)/C=C/C(=O)c1ccc(Cl)cc1	-23%	-9%	-10%	16µM*
COc1ccc(N2CCN(C(=O)c3ccccc3F)CC2)c([N+](=O)[O-])c1	?	-7%	8.4µM*	4%
Cc1cc(C)c(CN2CCC(N3CCC(C(=O)NCC4CCCO4)CC3)CC2)cc1C (stereo not drawn)	?	-4%	30µM*	4%
Cc1cc2nc(CSCC(=O)Nc3ccccc3)cc(=O)n2o1	/	/	/	-21%
O=c1ccc(/C=C/c2ccccc2)nn1Cc1ccc(F)cc1	-15%	-5%	-2%	?
COc1cc(-c2nc3sccn3c2Nc2c(C)cccc2C)ccc1O	?	2%	/	-1%
O=C(COC(=O)c1ccc(F)c(S(=O)(=O)N2CCOCC2)c1)c1ccc(Cl)cc1	75%	-12%	-6%	0%
CN(C)S(=O)(=O)c1cccc(C(=O)Nc2cc(S(=O)(=O)N3CCOCC3)ccc2O)c1	-5%	-3%	-16%	10%
Nc1ccc(S(=O)(=O)NC2=NCCCCC2)cc1	-4%	-24%	-8%	38%
SMILES	VDR inh	KAT2A inh	PLK1 PBD block	ALOX12 inh
CCOc1ccc(C(=O)NC(=S)Nc2ccccc2N2CCOCC2)cc1Br	-21%	-6%	1%	25µM*
CC(C)C/C(=N\NC(=O)C1CC1c1ccccc1)c1ccccc1 (stereo not drawn)	/	/	/	10%
O=C(O/N=C1/CCCc2occc21)c1ccc(F)cc1	?	-5%	12µM*	-7%
O=C(O)C1=C(OCc2ccc(F)c(F)c2)C(=O)NCC1	79µM*	1%	27µM*	-1%
COc1ccc(NC(=O)c2ccc(COc3ccccc3)o2)cc1	?	?	11µM*	-1%
CC(C)c1ccc(-c2nnn(Cc3cc4c(cc3Br)OCO4)n2)cc1	/	/	/	-9%
Cc1ccc(S(C)(=O)=O)cc1NC(=O)CCNC(=O)Cc1ccccc1	/	/	/	-25%
CNC(=O)c1ccc(Cl)c(NC(=O)NC(C)C(C)C)c1 (stereo not drawn)	/	/	/	2%
CN(C)[C@H]1C(=O)C(C(=O)NCN2CCCC2)=C(O)[C@]2(O)C(=O)C3=C(O)c4c(O)cccc4[C@](C)(O)[C@H]3C[C@H]12	?	1.8µM*	/	/
CC(C)CCOC(=O)/C(=C/c1ccco1)NC(=O)/C=C/c1ccccc1	19%	-2%	1%	40µM*
CC(=O)c1nnn(-c2cccc([N+](=O)[O-])c2)c1C	9%	1%	-6%	-11%
CC(C)CCC(=O)N1CCN(Cc2ccco2)CC1	/	/	/	1%
O=[N+]([O-])c1ccc(-c2nnc3n2CCCCC3)cc1	16%	-27%	-3%	22%
CCOc1ccc(NC(=O)C(=O)NCCN2CCN(S(=O)(=O)c3ccccc3)CC2)cc1	?	-2%	24µM*	-15%
CNS(=O)(=O)c1ccc(NCCc2ccc(S(N)(=O)=O)s2)c([N+](=O)[O-])c1	/	/	/	18µM*
O=C(CSc1nncc(=O)[nH]1)Nc1cccc([N+](=O)[O-])c1	?	-3%	21µM*	0%
Cc1sc(NC(=O)CC(C)(C)C)c(C#N)c1C	/	/	/	13µM*
O=c1ccc2[n+]([O-])c3ccc(O)cc3oc-2c1	11µM*	?	-27%	-25%
Cc1ccc(NC(=O)Cn2c3ncccc3c(=O)n2-c2ccc(C)c(C)c2)cc1	/	/	/	-14%
Cc1cc2cc(CNC(=O)c3ccc(Br)o3)ccc2n1C	79µM*	-10%	-18%	?
CCN(CC)CCOc1nc(C)nc2c1oc1ccccc12	-3%	1%	27µM*	?
CS(=O)(=O)N1CCCCC1C(=O)NC1CCCC1 (stereo not drawn)	/	/	/	32%
CCOc1ccc2c(n1)CCN(C(=O)NC1CCCC1)C2	/	/	/	16%
CCN(CC)CCNC(=O)c1n[nH]c(=O)c2ccccc12	/	/	/	6%
O=C(COC(=O)c1ccccc1OCc1ccccc1)Nc1ccc(F)cc1	/	/	/	-6%
Nc1nc2c(s1)COc1ccccc1-2	?	21%	19µM*	?
O=C(NNC(=S)NC(=O)c1ccc(Br)cc1)c1ccc([N+](=O)[O-])cc1	?	?	?	45µM*
O=C1Nc2ccccc2/C1=C/c1ccccc1F	?	3%	30µM*	3%
O=C(NC1CCCN(c2cc(-c3ccc(F)cc3)[nH]n2)C1)c1nccc2ccccc12 (stereo not drawn)	/	/	/	13%

Bioassay records as filed in PubChem BioAssay.
